Measurements: PubChem BioAssay (NCI)
Compounds without any hit were thinned out: in the full panel of roughly 83,000, 20% have a hit.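 Values shown are percent growth following 48 h exposure of cells in 96-well plates to a single concentration of compound; below 10 was considered active.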 Activity calls are given as the source filed them.

Assays:
Assay in all cases: NCI-60 one-dose screen, 48 h (100 = growth as untreated, 0 = no growth, -100 = all killed)
Conditions in all cases: 10 µM
SK-MEL-2 melanoma = test system: SK-MEL-2 melanoma
SN12C renal = test system: SN12C renal
UO-31 renal = test system: UO-31 renal
TK-10 renal = test system: TK-10 renal
ACHN renal = test system: ACHN renal
CAKI-1 renal = test system: CAKI-1 renal
A498 renal = test system: A498 renal
MOLT-4 leukemia = test system: MOLT-4 leukemia
RPMI-8226 leukemia = test system: RPMI-8226 leukemia
OVCAR-8 ovarian = test system: OVCAR-8 ovarian
OVCAR-5 ovarian = test system: OVCAR-5 ovarian
OVCAR-4 ovarian = test system: OVCAR-4 ovarian
SK-OV-3 ovarian = test system: SK-OV-3 ovarian
IGROV1 ovarian = test system: IGROV1 ovarian
OVCAR-3 ovarian = test system: OVCAR-3 ovarian
HS 578T breast = test system: HS 578T breast
NCI/ADR-RES ovarian = test system: NCI/ADR-RES ovarian
CCRF-CEM leukemia = test system: CCRF-CEM leukemia
SR leukemia = test system: SR leukemia

Measured: growth

Cc1ccccc1C1=N[C@@H](Cc2ccccc2)C(=O)c2c(nc3ccccn23)N1
inactive: SK-MEL-2 melanoma 115% | SN12C renal 107% | UO-31 renal 80.6% | TK-10 renal 138% | ACHN renal 94.5% | CAKI-1 renal 88.9% | A498 renal 98.2% | MOLT-4 leukemia 111% | RPMI-8226 leukemia 98.4% | OVCAR-8 ovarian 92.8% | OVCAR-5 ovarian 101% | OVCAR-4 ovarian 98.7% | SK-OV-3 ovarian 111% | IGROV1 ovarian 108% | OVCAR-3 ovarian 108% | HS 578T breast 102% | NCI/ADR-RES ovarian 95.6%

CS(=O)(=O)Nc1ccc(Nc2c3ccccc3nc3cc(Cl)ccc23)cc1
active: UO-31 renal 0.84% | CAKI-1 renal 6.38% | CCRF-CEM leukemia 7.94% | MOLT-4 leukemia -5.91% | SR leukemia 7.92%
inactive: SK-MEL-2 melanoma 74.1% | SN12C renal 13.9% | TK-10 renal 55% | A498 renal 48.5% | RPMI-8226 leukemia 41.3% | OVCAR-8 ovarian 25.5% | OVCAR-5 ovarian 63.1% | OVCAR-4 ovarian 56.7% | SK-OV-3 ovarian 42.6% | IGROV1 ovarian 29.8% | OVCAR-3 ovarian 56.3% | HS 578T breast 81.8% | NCI/ADR-RES ovarian 44.8%

COc1cc(-c2nc3ccccc3[nH]2)ccc1OCC(=O)N=Nc1c(O)[nH]c2ccccc12
active: CCRF-CEM leukemia -25.3% | SR leukemia -5.28%
inactive: SK-MEL-2 melanoma 103% | SN12C renal 83.2% | UO-31 renal 89.3% | TK-10 renal 136% | CAKI-1 renal 94.2% | A498 renal 95.2% | MOLT-4 leukemia 65.9% | RPMI-8226 leukemia 25.8% | OVCAR-8 ovarian 49.1% | OVCAR-5 ovarian 109% | OVCAR-4 ovarian 76.4% | SK-OV-3 ovarian 101% | IGROV1 ovarian 93.2% | OVCAR-3 ovarian 79.6% | HS 578T breast 83.7% | NCI/ADR-RES ovarian 109%

COc1cc2c3c(cccc3c1)C(=O)N(CCN1CCCC1)C2=O
inactive: CAKI-1 renal 14.2% | CCRF-CEM leukemia 18.9% | RPMI-8226 leukemia 12.2% | OVCAR-5 ovarian 34.1% | OVCAR-4 ovarian 21.6% | SK-OV-3 ovarian 34.1% | IGROV1 ovarian 23.5% | HS 578T breast 27.1% | NCI/ADR-RES ovarian 13%
active: SK-MEL-2 melanoma -8.39% | UO-31 renal -3.17% | TK-10 renal -6.26% | ACHN renal 7.6% | A498 renal -22.1% | MOLT-4 leukemia 4.5% | SR leukemia 2.44% | OVCAR-8 ovarian 6.43% | OVCAR-3 ovarian 0.462%

O=C(Nc1ccc(OS(=O)(=O)Cc2ccccc2)cc1)C12CC3CC(CC(C3)C1)C2
inactive: SK-MEL-2 melanoma 102% | SN12C renal 88.3% | TK-10 renal 112% | ACHN renal 99.8% | CAKI-1 renal 84.2% | A498 renal 83.1% | CCRF-CEM leukemia 85.2% | MOLT-4 leukemia 41.5% | SR leukemia 30.3% | RPMI-8226 leukemia 35% | OVCAR-8 ovarian 91.4% | OVCAR-5 ovarian 104% | OVCAR-4 ovarian 78.7% | SK-OV-3 ovarian 87.3% | IGROV1 ovarian 97.8% | OVCAR-3 ovarian 80.2% | HS 578T breast 98.7% | NCI/ADR-RES ovarian 84.4%

CCc1nn2c(-c3ccccc3)c(-c3cc(OC)c(OC)c(OC)c3)nc2s1
inactive: SK-MEL-2 melanoma 37.9% | SN12C renal 88.1% | TK-10 renal 82.2% | ACHN renal 85.8% | CAKI-1 renal 69.4% | A498 renal 62.5% | CCRF-CEM leukemia 70.9% | MOLT-4 leukemia 72.4% | SR leukemia 59.4% | RPMI-8226 leukemia 60.2% | OVCAR-8 ovarian 88.1% | OVCAR-5 ovarian 98.5% | OVCAR-4 ovarian 68.5% | SK-OV-3 ovarian 102% | IGROV1 ovarian 87.3% | OVCAR-3 ovarian 92% | HS 578T breast 69.8% | NCI/ADR-RES ovarian 77.1%

Nc1ncc(-c2ccc(C(F)(F)F)cc2)c(NC2CCCCCC2)n1
inactive: SN12C renal 29.9% | TK-10 renal 36.9% | ACHN renal 16.4% | CAKI-1 renal 55.8% | A498 renal 58.8% | CCRF-CEM leukemia 31.1% | MOLT-4 leukemia 57.5% | SR leukemia 60.3% | OVCAR-8 ovarian 19.4% | OVCAR-5 ovarian 53% | OVCAR-4 ovarian 20% | SK-OV-3 ovarian 76.1% | IGROV1 ovarian 58.6% | OVCAR-3 ovarian 14.5% | HS 578T breast 38.4% | NCI/ADR-RES ovarian 56.9%
active: SK-MEL-2 melanoma 0.455% | RPMI-8226 leukemia -8.42%

O=C(NC1CCN(Cc2ccccc2)CC1)c1cc(-c2ccncc2)nc2ccc(Cl)cc12
inactive: SK-MEL-2 melanoma 44.1% | SN12C renal 27.3% | UO-31 renal 11.9% | TK-10 renal 61.4% | CAKI-1 renal 13.4% | A498 renal 11% | RPMI-8226 leukemia 21.9% | OVCAR-8 ovarian 18.4% | OVCAR-5 ovarian 75.3% | OVCAR-4 ovarian 27.6% | SK-OV-3 ovarian 53.1% | IGROV1 ovarian 32.3% | HS 578T breast 59.9% | NCI/ADR-RES ovarian 11.2%
active: CCRF-CEM leukemia 2.77% | MOLT-4 leukemia 7.58% | SR leukemia 8.12%

O=NN(CCCl)C(=O)Nc1ccc(NC(=O)N(CCCl)N=O)cc1
inactive: SK-MEL-2 melanoma 129% | SN12C renal 90.7% | TK-10 renal 114% | ACHN renal 96.4% | CAKI-1 renal 100% | A498 renal 67.1% | CCRF-CEM leukemia 102% | MOLT-4 leukemia 97.2% | RPMI-8226 leukemia 100% | OVCAR-8 ovarian 93% | OVCAR-5 ovarian 95.2% | OVCAR-4 ovarian 93.7% | SK-OV-3 ovarian 105% | IGROV1 ovarian 85.9% | OVCAR-3 ovarian 111% | HS 578T breast 104% | NCI/ADR-RES ovarian 98.7%
active: SR leukemia 2.28%

CC(Oc1ccc(Cl)cc1)c1ccccc1 (centres undefined)
inactive: SK-MEL-2 melanoma 112% | SN12C renal 98.1% | TK-10 renal 106% | ACHN renal 125% | CAKI-1 renal 96.5% | A498 renal 119% | CCRF-CEM leukemia 94.1% | MOLT-4 leukemia 87.3% | SR leukemia 99.1% | RPMI-8226 leukemia 101% | OVCAR-8 ovarian 110% | OVCAR-5 ovarian 103% | OVCAR-4 ovarian 103% | SK-OV-3 ovarian 103% | IGROV1 ovarian 96% | OVCAR-3 ovarian 107% | HS 578T breast 104% | NCI/ADR-RES ovarian 103%

CCC(CCNc1cc(OC)cc2cccnc12)CN1C(=O)c2ccccc2C1=O (centres undefined)
inactive: SK-MEL-2 melanoma 108% | UO-31 renal 94.7% | TK-10 renal 119% | ACHN renal 102% | CAKI-1 renal 92.8% | A498 renal 117% | CCRF-CEM leukemia 99.3% | MOLT-4 leukemia 108% | SR leukemia 109% | RPMI-8226 leukemia 95.1% | OVCAR-8 ovarian 109% | OVCAR-5 ovarian 111% | OVCAR-4 ovarian 16.9% | SK-OV-3 ovarian 95.7% | IGROV1 ovarian 113% | OVCAR-3 ovarian 106% | HS 578T breast 177% | NCI/ADR-RES ovarian 89.9%

Cc1cc(/C=C2\SC(=Nc3ccccc3)N(C3CCCC3)C2=O)c(C)n1-c1ccc(Cl)cc1
active: SK-MEL-2 melanoma -77.3% | UO-31 renal -91.9% | TK-10 renal -90.9% | ACHN renal -76.3% | CAKI-1 renal -59.9% | A498 renal -88.3% | CCRF-CEM leukemia -9.97% | MOLT-4 leukemia -18% | SR leukemia -36.8% | RPMI-8226 leukemia -43.3% | OVCAR-8 ovarian -38% | OVCAR-5 ovarian -24.9% | OVCAR-4 ovarian -35.3% | SK-OV-3 ovarian -90.5% | IGROV1 ovarian -48.6% | OVCAR-3 ovarian -85.1% | HS 578T breast -12.8% | NCI/ADR-RES ovarian 0.0476%

O=S(=O)(O)C1(O)CCCCC1
inactive: SK-MEL-2 melanoma 90.1% | SN12C renal 99.3% | TK-10 renal 169% | ACHN renal 72.9% | CAKI-1 renal 76% | A498 renal 112% | CCRF-CEM leukemia 92.8% | MOLT-4 leukemia 87.9% | SR leukemia 83.1% | RPMI-8226 leukemia 81.5% | OVCAR-8 ovarian 79.3% | OVCAR-5 ovarian 90.5% | OVCAR-4 ovarian 79.1% | SK-OV-3 ovarian 94.9% | IGROV1 ovarian 65.9% | OVCAR-3 ovarian 103% | HS 578T breast 104% | NCI/ADR-RES ovarian 95.4%

Clc1cc(Cl)c(Cl)c(-c2nc(-c3cccnc3)cs2)c1
inactive: SK-MEL-2 melanoma 99.3% | SN12C renal 94.2% | TK-10 renal 82.6% | ACHN renal 61.5% | CAKI-1 renal 48.7% | A498 renal 104% | CCRF-CEM leukemia 62.6% | MOLT-4 leukemia 56.9% | RPMI-8226 leukemia 40% | OVCAR-8 ovarian 78.8% | OVCAR-5 ovarian 79.6% | OVCAR-4 ovarian 68.7% | SK-OV-3 ovarian 102% | IGROV1 ovarian 49.6% | OVCAR-3 ovarian 71.7% | HS 578T breast 98.9% | NCI/ADR-RES ovarian 85.1%
active: SR leukemia 9.83%

COc1ccc(S(=O)(=O)Nc2ccc(OCc3nnc(-c4ccc(Cl)cc4)o3)c(F)c2)cc1
inactive: SK-MEL-2 melanoma 40.6% | SN12C renal 68.1% | UO-31 renal 51.3% | TK-10 renal 57.6% | CAKI-1 renal 54.6% | A498 renal 47% | CCRF-CEM leukemia 54.5% | MOLT-4 leukemia 36% | SR leukemia 18.4% | RPMI-8226 leukemia 31.6% | OVCAR-5 ovarian 98.5% | OVCAR-4 ovarian 45.5% | SK-OV-3 ovarian 78.8% | IGROV1 ovarian 79.4% | OVCAR-3 ovarian 71.8% | HS 578T breast 86.3% | NCI/ADR-RES ovarian 45.7%

COc1ccc(C(=O)/C=C/c2cc(-c3ccc(OC)c(OC)c3)n[nH]2)cc1OC
active: SN12C renal -31.7% | TK-10 renal -20.7% | ACHN renal -70.9% | CAKI-1 renal -24.4% | A498 renal -40.7% | CCRF-CEM leukemia 3.32% | MOLT-4 leukemia 1.44% | SR leukemia 4.7% | RPMI-8226 leukemia -45.9% | OVCAR-8 ovarian -22.8% | OVCAR-5 ovarian -8.32% | OVCAR-4 ovarian -38.9% | IGROV1 ovarian -32.7% | OVCAR-3 ovarian -42% | NCI/ADR-RES ovarian 4.63%
inactive: SK-MEL-2 melanoma 42.7% | SK-OV-3 ovarian 41.2% | HS 578T breast 46.6%

Cc1cc2cc3c(=O)[nH]c(=O)cc-3n(CC(O)C(O)C(O)CO)c2cc1C (centres undefined)
inactive: SK-MEL-2 melanoma 120% | SN12C renal 113% | TK-10 renal 125% | ACHN renal 75.1% | CAKI-1 renal 87.9% | A498 renal 109% | CCRF-CEM leukemia 105% | MOLT-4 leukemia 99.8% | SR leukemia 111% | RPMI-8226 leukemia 106% | OVCAR-8 ovarian 97.3% | OVCAR-5 ovarian 106% | OVCAR-4 ovarian 109% | SK-OV-3 ovarian 99.1% | IGROV1 ovarian 112% | OVCAR-3 ovarian 103% | HS 578T breast 101% | NCI/ADR-RES ovarian 105%

Cc1ccc(/C=C2\CN(Cc3cn(CCNc4ccnc5cc(Cl)ccc45)nn3)C/C(=C\c3ccc(C)cc3)C2=O)cc1
active: SK-MEL-2 melanoma -27.5% | SN12C renal -63.4% | ACHN renal -16.9% | CAKI-1 renal -13.6% | A498 renal -81.1% | MOLT-4 leukemia -10.4% | SR leukemia -19.5% | RPMI-8226 leukemia -30.2% | OVCAR-5 ovarian -10.9% | OVCAR-3 ovarian -50.6% | NCI/ADR-RES ovarian 9.21%
inactive: TK-10 renal 29.9% | CCRF-CEM leukemia 11.7% | OVCAR-4 ovarian 30.3% | IGROV1 ovarian 28.3% | HS 578T breast 13.9%
